NPC1 promoter act – activates the NPC1 promoter; Huh7 NPC1 promoter luciferase reporter, 24 h; Potency, µM (titrated, usually from 9.22 µM), inactives show at the highest dose activation, hits mostly activators; actives 2.4% (n = 320,000); note: % of control where 0% means no effect; nearly all actives have a fitted effect of over 60% in size
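NPC1 promoter–luciferase Huh7 cells; 24 h compound; luminescence.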
ELG1 genotoxic – induces genotoxicity in HEK293T cells with luciferase-tagged ELG1. HEK293T ELG1-luciferase reporter, luminescence, 16 h. Potency, µM (doses to about 46 µM), inactives show top-dose activity change, positive = activation, actives largely listed as activators. actives 1.3% (n = 330,000). AID 504466; note: % of control where 0% means no effect; nearly all actives have a fitted effect of over 60% in size
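Step 1: seed 2,000 HEK293T ELG1-luciferase cells per well. Step 2: add compound or DMSO, incubate 16 hr at 37 °C. Step 3: ONE-Glo, 30 min at room temperature, read luminescence.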
SMN2 splice up – increases expression of the SMN2 splice variant. HEK293 SMN2-luciferase splicing reporter, luminescence, 30-36 h. Potency, µM (doses to about 46.1 µM), for the others: at the top dose activity change, positive = activation, actives largely listed as activators. actives 2.8% (n = 210,000). AID 1458; note: % of control where 0% means no effect; nearly all actives have a fitted effect of over 55% in size
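HEK293 cells carry an SMN2 minigene-luciferase reporter in which exon 7 inclusion puts luciferase in frame. Cells were seeded at 2000 cells/well, attached for 10-12 hours, then exposed to compounds for 30-36 hours at 37C before ONE-Glo luminescence.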
ELG1 repair inh – inhibitors of ELG1-dependent DNA repair in HEK293T cells. Potency, µM (series often up to 46.1 µM), inactives show at the highest dose activity change, negative = inhibition, actives largely listed as inhibitors. actives 2.3% (n = 330,000). HEK293T ELG1-luciferase reporter, luminescence, 16 h; DNA damage induced by 5-fluorouridine; note: % is set by controls: 0 for no effect and ±100 for the full control effect; nearly all actives have a fitted effect of over 55% in size
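Cells (2,000 per well) received 5-fluorouridine plus test compound or DMSO and were incubated 16 hr at 37 °C, 5% CO2. Luciferase activity was read by luminescence 30 min after ONE-Glo addition; signal suppression marked inhibition of damage-induced ELG1 function.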
FLuc modulator – firefly luciferase modulation, counter-screen for miR-21 project. P08659. purified FLuc, Km substrates, luminescence inhibition. Potency, µM (doses to about 57.5 µM), inactives show at the top dose activity change, negative = inhibition, hits mostly inhibitors. actives 6.9% (n = 360,000);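 note: plate controls were vehicle for no effect and reference inhibitor for full effect; nearly all actives have a fitted effect of over 55% in size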
Target sequence (P08659 whole entry, looked up): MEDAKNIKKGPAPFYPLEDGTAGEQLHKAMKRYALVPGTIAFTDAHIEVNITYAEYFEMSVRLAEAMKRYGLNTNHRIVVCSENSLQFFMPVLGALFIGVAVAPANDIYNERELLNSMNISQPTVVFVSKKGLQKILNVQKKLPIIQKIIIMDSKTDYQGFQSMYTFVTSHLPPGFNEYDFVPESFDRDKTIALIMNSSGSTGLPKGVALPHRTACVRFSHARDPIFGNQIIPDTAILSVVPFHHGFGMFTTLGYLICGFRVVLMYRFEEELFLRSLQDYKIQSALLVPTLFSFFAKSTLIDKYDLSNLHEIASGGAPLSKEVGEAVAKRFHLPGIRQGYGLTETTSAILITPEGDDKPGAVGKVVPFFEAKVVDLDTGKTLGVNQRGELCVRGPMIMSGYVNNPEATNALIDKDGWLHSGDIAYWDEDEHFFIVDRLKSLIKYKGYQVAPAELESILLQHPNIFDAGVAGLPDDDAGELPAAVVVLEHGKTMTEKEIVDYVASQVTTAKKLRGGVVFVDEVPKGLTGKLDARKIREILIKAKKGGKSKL
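Purified P. pyralis luciferase (10nM final) with 10uM D-luciferin and 10uM ATP (Km levels) in 50mM Tris acetate pH 7.5, 10mM Mg acetate, 0.01% Tween-20, 0.05% BSA; qHTS 6-point titration, ~60 µM downward; luminescence read.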
Rab9 promoter act – activates the Rab9 promoter; Huh7 Rab9 promoter-luciferase reporter, luminescence, 24 h; Potency, µM (doses to about 9.22 µM), for the others: at the highest dose activation, negative = inhibition, most hits filed as activators; actives 2.8% (n = 320,000); AID 485297; note: % of control where 0% means no effect; nearly all actives have a fitted effect of over 60% in size
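Huh7 cells stably carrying a Rab9 promoter-luciferase reporter, 1500 cells per well in OP-MEM I with 10% FBS, treated with compound 24 hours at 37C. Luciferase activity read by luminescence after 10 minutes with Amplite reagent.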
An asterisk follows results filed as active. A selection: hits, their analogues and other compounds. The true share with any hit is near 9.2%. Calls come from the whole dose curve; as a rule, active = well fitted curve in the direction sought with a large enough effect; inconclusive = small, poorly fitted or top-dose-only effect, or another doubt; inactive = no such curve, though single readings can be large; an effect the other way counts as inactive or inconclusive. Potency is the fitted concentration of half-maximal effect.

What do the screens show for `Nc1nc(SCC(=O)Nc2ccccc2)[nH]c(=O)c1-c1ccccc1`?
NPC1 promoter act: -0.9%; ELG1 genotoxic: -3.9%; SMN2 splice up: -4.9%; ELG1 repair inh: -4.6%; FLuc modulator: -2.4%; Rab9 promoter act: 7.3%

Results for Cc1cc(C)n2nc(-c3cccnc3)nc2n1 ?
NPC1 promoter act: 0.5%; ELG1 genotoxic: 2.5%; SMN2 splice up: -5.7%; ELG1 repair inh: 14.3%; FLuc modulator: -12.3%; Rab9 promoter act: 1.9%

How did Nc1ccccc1N=c1ssnc1Cl do in these assays?
NPC1 promoter act: 11.6%; ELG1 genotoxic: -1.0%; SMN2 splice up: 11.2%; ELG1 repair inh: -1.0%; FLuc modulator: inconclusive; Rab9 promoter act: 1.2%

How did COc1ccc(-c2ccc(NS(=O)(=O)c3ccc([N+](=O)[O-])cc3)cc2)nn1 do in these assays?
NPC1 promoter act: -0.6%; ELG1 genotoxic: -2.3%; ELG1 repair inh: -8.4%; FLuc modulator: -0.5%; Rab9 promoter act: -1.5%

What do the screens show for `Cc1ccc(NC(=O)N2CCC(CN3CCCCCC3)CC2)c(Cl)c1`?
FLuc modulator: 2.3%

What do the screens show for `COc1ccc(-n2cnc3cc(NS(=O)(=O)c4ccccc4)ccc32)cc1`?
NPC1 promoter act: 2.6%; ELG1 genotoxic: 3.4%; SMN2 splice up: 27.8%; ELG1 repair inh: inconclusive; FLuc modulator: inconclusive; Rab9 promoter act: 0.0%

How did Cc1ccccc1C(=O)O/N=C(\c1ccccc1)c1ccccn1 do in these assays?
NPC1 promoter act: 0.5%; ELG1 genotoxic: -1.8%; SMN2 splice up: 20.3%; ELG1 repair inh: -9.3%; FLuc modulator: 21.3µM*; Rab9 promoter act: -0.5%

Results for CC(=O)c1ccc(NC(=O)CSc2nc(N)c3cc4c(nc3n2)CCCC4)cc1 ?
NPC1 promoter act: inconclusive; ELG1 genotoxic: 16.1%; SMN2 splice up: 25.1µM*; ELG1 repair inh: -21.7%; FLuc modulator: 1.35µM*; Rab9 promoter act: inconclusive

What do the screens show for `O=C(Cc1ccccc1F)Nc1nc(-c2ccc(F)cc2)cs1`?
NPC1 promoter act: 7.9%; ELG1 genotoxic: -13.5%; ELG1 repair inh: -12.4%; FLuc modulator: 10.7µM*; Rab9 promoter act: inconclusive

What do the screens show for `COc1ccc(-n2cnc3cc(N)ccc32)cc1`?
NPC1 promoter act: 25.8%; ELG1 genotoxic: inconclusive; SMN2 splice up: 14.1µM*; ELG1 repair inh: inconclusive; FLuc modulator: inconclusive; Rab9 promoter act: 19.8%

What do the screens show for `COc1ccc(C(=O)COC(=O)c2cnc(C)cn2)c(OC)c1`?
NPC1 promoter act: 0.7%; ELG1 genotoxic: 1.9%; ELG1 repair inh: inconclusive; FLuc modulator: 1.3%; Rab9 promoter act: 2.7%

Results for COc1ccc(Cl)cc1C(=O)Nc1ccc2nc3n(c(=O)c2c1)CCCC3 ?
NPC1 promoter act: -0.9%; ELG1 genotoxic: -1.9%; ELG1 repair inh: -4.6%; FLuc modulator: -13.5%; Rab9 promoter act: 6.0%

What do the screens show for `Cc1c2ccccc2nc2c(F)c(NCCO)c(F)c(F)c12`?
NPC1 promoter act: 3.4%; ELG1 genotoxic: inconclusive; SMN2 splice up: 24.6%; ELG1 repair inh: inconclusive; FLuc modulator: 21.3µM*; Rab9 promoter act: 22.2%

How did O=C(COc1ccc2ccccc2c1Br)Nc1ccncc1 do in these assays?
NPC1 promoter act: -13.7%; ELG1 genotoxic: 8.4%; ELG1 repair inh: 9.8%; FLuc modulator: 12µM*; Rab9 promoter act: -10.5%

How did CCOc1ccc(NC(=O)CN2C(=O)C3(SCC(=O)N3c3ccc(F)cc3)c3ccccc32)cc1 (stereo not given) do in these assays?
FLuc modulator: 4.8%

Results for O=C(Cc1ccccc1)c1ccc2c(c1)OCCO2 ?
NPC1 promoter act: 2.51µM*; ELG1 genotoxic: 18.3µM*; SMN2 splice up: inconclusive; ELG1 repair inh: inconclusive; FLuc modulator: 8.49µM*; Rab9 promoter act: 2.82µM*

How did COc1ccc(/C=N/NC(=O)c2[nH]ncc2Br)c(OC)c1 do in these assays?
NPC1 promoter act: 0.7%; ELG1 genotoxic: 25.9µM*; SMN2 splice up: 25.1%; ELG1 repair inh: inconclusive; FLuc modulator: 2.39µM*; Rab9 promoter act: -7.7%

Results for COCCn1c(C)cc(/C=C2\NC(=S)N(C)C2=O)c1C ?
NPC1 promoter act: 13.6%; ELG1 genotoxic: inconclusive; SMN2 splice up: 11.2µM*; ELG1 repair inh: 28.8%; FLuc modulator: inconclusive; Rab9 promoter act: 0.2%

Results for CCC(C)[C@H](NC(=O)N1CC(=O)Nc2ccccc21)C(=O)N1CCC[C@H]1C(=O)O (stereo not given in full) ?
NPC1 promoter act: -1.5%; ELG1 genotoxic: 2.5%; ELG1 repair inh: -2.9%; FLuc modulator: 1.1%; Rab9 promoter act: -7.5%

Results for CCc1ccc2c(CN(C)Cc3ccccc3OC)cc(=O)oc2c1 ?
NPC1 promoter act: -0.3%; ELG1 genotoxic: 14.2%; ELG1 repair inh: inconclusive; FLuc modulator: 16.9µM*; Rab9 promoter act: -0.3%

How did CC(=O)Nc1ccc(C(=O)COC(=O)C2CC2)c(F)c1 do in these assays?
NPC1 promoter act: inconclusive; ELG1 genotoxic: inconclusive; ELG1 repair inh: inconclusive; FLuc modulator: 5.36µM*; Rab9 promoter act: 24.3%

Results for CSc1ccc(-c2nnn(Cc3ccc(C)cc3)n2)cc1 ?
NPC1 promoter act: inconclusive; ELG1 genotoxic: inconclusive; SMN2 splice up: 17.5%; ELG1 repair inh: inconclusive; FLuc modulator: 10.7µM*; Rab9 promoter act: inconclusive

What do the screens show for `COC(=O)c1ccc(NC(=O)Nc2ccc3c(c2)OCO3)cc1`?
NPC1 promoter act: inconclusive; ELG1 genotoxic: inconclusive; ELG1 repair inh: inconclusive; FLuc modulator: 6.75µM*; Rab9 promoter act: inconclusive

What do the screens show for `COc1ccccc1NC(=O)NCc1ccc2c(c1)OCO2`?
NPC1 promoter act: 1.8%; ELG1 genotoxic: -0.2%; SMN2 splice up: -21.8%; ELG1 repair inh: 21.7%; FLuc modulator: -7.3%; Rab9 promoter act: 14.4%

How did Cc1ccc(/C=C/c2nc3ccccc3n2S(=O)(=O)c2cccc(Cl)c2)cc1 do in these assays?
FLuc modulator: 0.675µM*

What do the screens show for `O=C(NS(=O)(=O)N1CCCC1)C1=C(N2CCCC2)COC1=O`?
NPC1 promoter act: -0.2%; ELG1 genotoxic: 0.7%; ELG1 repair inh: inconclusive; FLuc modulator: -2.0%; Rab9 promoter act: 7.4%

Source: PubChem (National Center for Advancing Translational Sciences (NCATS))
